# Assay outcomes from PubChem.
# Most compounds without a hit are left out; they make up all but 1.8% or so of the library.
# PME-1 inh = PME-1 (human) inhibition; Q9Y570; recombinant PME-1, FP-Rh probe fluorescence polarization; inhibition, % at 5.9 µM; hit rate 0.53% among 320,000;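 active means inhibition above the campaign mean of all compounds plus 3 SD, cut at about 26% in these data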;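 further: competitive labeling of PME-1 active site by serine hydrolase directed probe; inhibitors block probe labeling so polarization falls and inhibition rises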
# Target sequence (Q9Y570 whole entry, looked up): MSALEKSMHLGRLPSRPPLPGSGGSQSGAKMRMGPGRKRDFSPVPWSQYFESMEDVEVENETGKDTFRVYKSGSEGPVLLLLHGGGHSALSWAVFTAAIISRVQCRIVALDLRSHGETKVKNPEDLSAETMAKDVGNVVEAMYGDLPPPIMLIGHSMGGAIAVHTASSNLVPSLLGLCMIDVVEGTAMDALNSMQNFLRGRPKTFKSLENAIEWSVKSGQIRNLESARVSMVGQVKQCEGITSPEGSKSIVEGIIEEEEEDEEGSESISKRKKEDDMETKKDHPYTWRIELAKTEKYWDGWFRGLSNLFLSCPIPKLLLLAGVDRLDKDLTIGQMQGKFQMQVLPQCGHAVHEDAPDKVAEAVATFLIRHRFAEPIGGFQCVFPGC
# Fam108B inh = blocks mouse Fam108B hydrolase in RBBP9 counter-screen; inhibition, % at 9.51 µM; recombinant Fam108B, FP-Rh probe fluorescence polarization; hit rate 0.33% among 300,000;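 active means inhibition above the screen mean inhibition plus 3 SD, computed separately per campaign, cut at about 18% in these data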;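 further: inhibitors lower polarization as less probe binds the enzyme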
# PAD4 FP inh = blocks human protein arginine deiminase 4; hit rate 0.41% among 330,000; Q9UM07; recombinant PAD4, RCA probe fluorescence polarization; inhibition, % at 6.36 µM;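 active means percent inhibition above a cutoff equal to the mean of all tested compounds plus 3 SD, cut at about 15% in these data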
# LYPLA1 counter = counter-screen for PME1 inhibitors: inhibitors of human LYPLA1; O75608; recombinant LYPLA1, FP-Rh probe fluorescence polarization; inhibition, % at 5.9 µM; hit rate 0.16% among 320,000; AID 2174;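 active means inhibition above the mean of all tested compounds plus 3 SD, set per campaign, cut at about 14% in these data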;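 further: inhibitors block serine hydrolase probe labeling of LYPLA1 so polarization falls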
# GSTO1 inh = blocks human GSTO1 in RBBP9 counter-screen. P78417. AID 1974. hit rate 1.1% among 300,000. recombinant GSTO1, activity-based probe fluorescence polarization. inhibition, % at 5.96 µM;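 active means inhibition above the campaign mean inhibition plus 3 SD, cut at about 35% in these data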
# LYPLA2 inh = counter-screen for PME1 inhibitors: inhibitors of human LYPLA2; inhibition, % at 5.9 µM; AID 2177; hit rate 0.38% among 320,000; recombinant LYPLA2, FP-Rh probe fluorescence polarization;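 active means inhibition above the screen-wide mean plus 3 SD, limit set per campaign, cut at about 26% in these data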
# Target sequence (O95372 whole entry, looked up): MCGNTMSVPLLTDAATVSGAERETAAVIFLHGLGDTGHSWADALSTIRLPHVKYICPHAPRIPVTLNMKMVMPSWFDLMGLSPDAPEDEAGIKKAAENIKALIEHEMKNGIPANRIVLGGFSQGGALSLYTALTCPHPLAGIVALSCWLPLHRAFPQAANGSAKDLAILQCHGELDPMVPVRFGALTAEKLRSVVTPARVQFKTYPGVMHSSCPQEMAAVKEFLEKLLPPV
# GSTO1 inh conf = confirmation of human GSTO1 inhibitors | shares compounds with GSTO1 inh | recombinant GSTO1, probe fluorescence polarization | inhibition, % at 5.96 µM | hit rate 54% among 2,400 | AID 2176;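 active means inhibition above the primary screen's cutoff, its mean inhibition plus 3 SD, cut at about 35% in these data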;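 further: loss of polarization as inhibitors block binding of rhodamine sulfonate ester activity probe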
# GSTO1 ABPP inh = GSTO1 (human) inhibition by gel ABPP; shares compounds with GSTO1 inh; recombinant GSTO1, gel ABPP SE-Rh probe fluorescence; inhibition, % at 1 µM; hit rate 30% among 130;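 active means inhibition of the enzyme GSTO1 above about 75%, limit read from the data; inactive means inhibition below that limit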
# Numbers stand for hits; - = inactive; . = not tested or not shown.
SMILES,PME-1 inh,Fam108B inh,PAD4 FP inh,LYPLA1 counter,GSTO1 inh,LYPLA2 inh,GSTO1 inh conf,others
COc1ccccc1NC(=O)Cc1nc(CCl)cs1,-,-,-,-,67.6,-,94.6,GSTO1 ABPP inh=-
COc1ccc(CN(CCC(c2ccccc2)c2ccc(OC(C)C)cc2)C(=O)CCl)cc1OC (stereo not drawn),-,-,-,-,78,-,90,GSTO1 ABPP inh=90
O=C(O)CC1S/C(=N/N=C/c2ccc(-c3ccc(Cl)cc3[N+](=O)[O-])o2)NC1=O (stereo not drawn),-,-,-,-,50,-,-,
Oc1cccc(/C=N/NC(=S)Nc2cccnc2)c1O,-,-,-,-,79.0,-,-,
Nc1ccc(Oc2ncccn2)cc1,-,-,-,-,65,-,-,
Cc1sc(NC(=O)CCl)c(C(=O)c2ccccc2)c1C,-,-,-,-,74.3,-,97.1,
CCCCCC(=O)Nc1ccc(C(=O)CN2C(=O)NC3(CCCCCC3)C2=O)cc1,-,-,-,-,-,-,.,
COC(=O)c1ccc(-c2ccc(C(c3c(C)[nH][nH]c3=O)c3c(C)[nH][nH]c3=O)o2)cc1,-,-,-,-,38,-,-,
CCc1nnc(N/N=C/c2cc(Br)c(O)cc2O)n1N,-,-,37.2,-,67.7,-,-,
O=C1/C(=C\c2cc([N+](=O)[O-])ccc2O)SC(=S)N1Cc1ccc(Cl)cc1,-,-,-,-,-,-,.,
Cc1ccc(NC(=O)CN2C(=O)N/C(=C/c3ccco3)C2=O)cc1,-,-,-,-,-,-,.,
Cc1ccc(C2=NN(C(=O)CCl)C(c3cccs3)C2)o1 (stereo not drawn),-,-,-,-,99,-,96,
CCN(C(=O)COC(=O)c1oc2ccccc2c1C)c1c(N)n(Cc2ccccc2)c(=O)[nH]c1=O,-,.,-,-,.,-,.,
COc1cccc(-n2nnc3c(=O)n(CC(=O)N4CCC(Cc5ccccc5)CC4)cnc32)c1,-,-,-,-,38.7,-,-,
CC1(OC(=O)C2CCCC2)C(=O)C=C2C=C(c3ccsc3)N(C3CCCCC3)C=C2C1=O (stereo not drawn),-,-,-,-,43,-,-,
O=C(CCl)N1c2ccccc2SCC1c1ccccc1 (stereo not drawn),-,-,-,-,86,-,94,GSTO1 ABPP inh=75
O=C(CSc1nnc(-c2ccco2)c(-c2ccco2)n1)c1ccccc1,-,-,-,-,44,-,-,
CC(C)COC(=O)C1[C@H]2C(=O)N(Cc3cccs3)C[C@]23C=C[C@H]1O3 (stereo partly drawn),-,-,-,-,-,-,.,
O=C(CCCn1c(SCC(=O)c2ccc(O)c(O)c2)nc2ccccc2c1=O)NCC1CCCO1 (stereo not drawn),-,-,-,-,43.7,-,-,
CCOc1ccc(OCCC(=O)OCC(=O)NC2CCCC2)cc1,-,.,-,-,.,-,.,
Oc1[nH]c2ccc(Br)cc2c1N=NC(=S)Nc1ccc(F)cc1,-,-,-,-,-,-,.,
O=S(=O)(CCc1ccncc1)C1Cc2cccc3cccc1c23 (stereo not drawn),-,-,-,-,-,-,.,
COc1ccc(/C=N\NC(=O)c2sccc2C)cc1Cn1nc(C)cc1C,-,-,-,-,-,-,.,
CN(C)c1ccc(C=Nc2ccccc2)cc1,-,-,-,-,-,-,.,
COc1cc(OC)c(NS(=O)(=O)c2cc(C(=O)OC(C)C(=O)NC3CC3)c(Cl)cc2Cl)cc1Cl (stereo not drawn),-,-,-,-,46,-,66,
SMILES,PME-1 inh,Fam108B inh,PAD4 FP inh,LYPLA1 counter,GSTO1 inh,LYPLA2 inh,GSTO1 inh conf,others
CSC1=NSC2=NC(=O)/C(=C\c3cccs3)C(=N)N12,-,-,-,-,-,-,.,
CC(C)(C)c1cc[n+](C2=C([O-])c3ccccc3C(=O)/C2=N\S(=O)(=O)c2ccccc2)cc1,-,-,-,-,87,-,81,
CC(C)=C1C(=O)NN(c2ccc(C)c(Cl)c2)C1=O,-,-,-,-,44,-,-,
COc1ccc(S(=O)(=O)Nc2ccc(O)c3ccccc23)cc1,-,-,-,-,70,-,-,
O=S(=O)(c1ccc(NCCOc2ccccc2)nc1)N1CCCC1,-,.,-,-,.,-,.,
Cc1cccc(CSCc2ccc(C(=O)NC3CCCC3)o2)c1,-,-,-,-,-,-,.,
O=C(O)/C=C\C(=O)Nc1ccccc1C(=O)N1CCN(c2ccc(Cl)cc2)CC1,-,-,-,-,-,-,.,
CC(OC(=O)c1cc(O)c2ccccc2c1O)C(=O)Nc1ccc(C(N)=O)cc1 (stereo not drawn),-,-,-,-,48,-,56,
COc1ccc(CN(CCN(C)C)c2ccccn2)cc1,-,-,-,-,-,-,.,
Cc1cccnc1NC(=S)Nc1ccc(Br)cc1Cl,-,-,-,-,-,-,.,
O=C(Nc1cc(S(=O)(=O)N2CCOCC2)ccc1Cl)c1cc([N+](=O)[O-])ccc1Cl,.,.,-,.,.,.,.,
S=C(NCCc1c[nH]c2ccccc12)NC1CCCCC1,-,-,-,-,51,-,-,
CCOc1ccc(NC(=O)CN2C(=O)COc3ccc(Cl)cc32)cc1,-,-,-,-,-,-,.,
CC(=O)c1ccc(NC2=C(N3CCOCC3)C(=O)c3ccccc3C2=O)cc1,-,-,-,-,39.3,-,-,
CCNc1nc(NCC)n2c(SCC(=O)c3ccc(C(C)C)cc3)nnc2n1,-,-,-,-,95.2,-,87.3,
C#CC(=O)N(c1cc(OC)ccc1OC)C(C(=O)NC1CCCC1)c1cccs1 (stereo not drawn),-,-,-,-,65,-,68,
N#C/C(=C\c1coc2ccccc2c1=O)C(N)=S,-,-,-,-,-,-,.,
Cc1ccc(SCC(=O)NC(=O)NCc2ccccc2)c(C)c1,-,-,-,-,-,-,.,
CN1C[C@@H]2C(c3ccc(C(F)(F)F)cc3)C3(c4ccc(C#N)cc4)CC2(C3)[C@H]1c1ccccc1 (stereo partly drawn),-,-,-,-,-,-,.,
Cn1c(C(=O)O)c(CC(=O)N2CCC(Cc3ccccc3)CC2)c2ccccc21,-,-,-,-,42,-,-,
CCOC(=O)c1c(C)oc2c1c(C=NCCC(=O)O)c(O)c1ccccc12,-,-,-,-,43.2,-,47.0,
Cc1cc(C(=O)NNC(=O)c2ccccc2[N+](=O)[O-])c(C)o1,-,.,-,-,.,-,.,
Cc1onc(-c2ccccc2)c1C(=O)NNC(=O)c1ccccc1O,-,-,-,-,47,-,-,
Cc1cc(Nc2cccc(C(=O)O)c2)n2ncnc2n1,-,-,-,-,86,-,-,
CC(NC(=O)c1cccs1)c1ccccc1 (stereo not drawn),-,-,-,-,63,-,-,
